In the library only some 5.7% were active in any assay of this set; here they are far more common.
Giardia kill – Giardia lamblia killing; Giardia lamblia trophozoite viability; activity change, % at 7.66 µM, hits read low; hit rate 0.15% among 340,000; in the data active = activity change below about -80%; inconclusive = between about -30% and that limit;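 note: parasites exposed to compound for two days anaerobically before the ATP read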
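Anaerobic 48 hrs incubation at 37 deg C of 100 trophozoites/well with test compounds; ATPLite 1-Step luminescence, 15-30 min RT, reports cellular ATP as viability.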
KB-V1 cytotox – KB-V1 MDR subline cytotoxicity; Potency, µM (doses to about 46.1 µM), most hits filed as cytotoxic; hit rate 3.4% among 400,000; KB-V1 MDR cells viability, CellTiter-Glo, 72 h; AID 1347076; note: nearly all actives have a fitted effect of over 60% in size
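KB-V1 cells (P-gp-expressing MDR subline of KB-3-1) in phenol-red-free DMEM with 10% FBS were exposed to library compounds over a concentration series for 72 h at 37 degrees C. Viability read by CellTiter-Glo luminescence; concentration-effect curves fitted after normalization.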
A549 tox – A549 cytotoxicity, counter-screen for Nrf2 inhibitors. AID 504648. A549 ARE-Fluc cells, CellTiter-Fluor viability, 18-24 h. hit rate 0.16% among 390,000. Potency, µM (doses to about 46 µM), hits mostly inhibitors
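Cytotoxicity counterscreen: CellTiter-Fluor fluorescence was measured in A549 ARE_Fluc cells after 18-24 h of compound exposure in a concentration series. The subsequent BugLite luminescent read reports ARE-luciferase activity.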
PI4K2A inh – blocks human PI4K2A kinase activity; purified PI4K2A, ADP-Glo luminescence, 1 h; stronger effect = lower value; hit rate 0.13% among 420,000; activity change, negative = inhibition, % at 76.9 µM; in the data active = activity change below about -50%; inconclusive = mostly about -30% to -49%
Target sequence (Q9BTU6 whole entry, looked up): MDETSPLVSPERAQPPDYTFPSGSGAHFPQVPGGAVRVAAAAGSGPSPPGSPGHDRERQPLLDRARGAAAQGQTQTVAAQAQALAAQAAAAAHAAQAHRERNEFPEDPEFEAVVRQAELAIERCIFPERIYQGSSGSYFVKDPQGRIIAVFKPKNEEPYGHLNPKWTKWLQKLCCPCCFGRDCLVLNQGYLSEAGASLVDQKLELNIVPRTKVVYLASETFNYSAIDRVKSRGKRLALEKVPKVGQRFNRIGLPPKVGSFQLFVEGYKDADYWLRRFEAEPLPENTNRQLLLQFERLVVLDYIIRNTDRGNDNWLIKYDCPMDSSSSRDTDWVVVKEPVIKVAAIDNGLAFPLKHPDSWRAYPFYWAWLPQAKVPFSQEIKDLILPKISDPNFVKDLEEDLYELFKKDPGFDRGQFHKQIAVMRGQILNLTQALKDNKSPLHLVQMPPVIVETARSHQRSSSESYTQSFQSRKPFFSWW
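In this quantitative HTS, ADP production by PI4K2A was quantified luminescently after 1 h at ambient temperature; 100 microM adenosine served as plate-quality control.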
KB-3-1 tox – KB-3-1 parental cell cytotoxicity; KB-3-1 viability, CellTiter-Glo ATP luminescence, 72 h; Potency, µM (top dose mostly 46.1 µM), usual class: cytotoxic; hit rate 1.4% among 400,000; AID 1347075; note: nearly all actives have a fitted effect of over 60% in size
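Parental KB-3-1 adenocarcinoma cells in phenol-red-free DMEM with 10% FBS were pin-treated with compounds at several concentrations, incubated 72 h at 37 °C, and viability read by CellTiter-Glo luminescence; concentration-effect curves were fitted after normalization.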
Nrf2 inh – Nrf2 pathway inhibition | A549 ARE-Fluc reporter, luciferase luminescence, 18-24 h | hit rate 2.1% among 360,000 | Potency, µM (titrated, usually from 46 µM), hits mostly inhibitors; note: nearly all actives have a fitted effect of over 60% in size
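Cells were seeded and rested 2 h, then exposed to compounds for 18-24 h. CellTiter-Fluor was read first as a viability measure. BugLite was added 15 min before the final luminescent read of ARE-luciferase activity in A549 cells.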
Hits are given with their value; . = inactive; ? = inconclusive; / = no result shown; ! = a repeat was not active. Unless noted, calls come from the whole dose curve; as a rule, active = well fitted curve in the direction sought with a large enough effect; inconclusive = small, poorly fitted or top-dose-only effect, or another doubt; inactive = no such curve, though single readings can be large; an effect the other way counts as inactive or inconclusive.

SMILES | Giardia kill | KB-V1 cytotox | A549 tox | PI4K2A inh | KB-3-1 tox | Nrf2 inh
Cc1nc2ccc(NS(=O)(=O)c3ccc(Br)cc3)cc2s1 | . | . | . | . | 23µM | 15µM
CCn1c(SCC(=O)Nc2ccc(OCc3ccccc3)cc2)nnc1-c1ccco1 | . | . | ? | . | . | 15µM
Cc1ccc(S(=O)(=O)Nc2ccc3nc(N)sc3c2)cc1 | . | 21µM | . | . | ? | 7.3µM
CCC1=Nc2cc(C(=O)NCCCOC)ccc2Sc2ccccc21 | . | 0.23µM | . | . | 0.82µM | ?
CCCC[n+]1c2ccccc2cc2ccccc21 | . | . | . | . | 16.4µM | .
COC(=O)[C@]12C[C@H](CC(=O)NCc3cccc(C(F)(F)F)c3)C(=O)N(Cc3cccc4ccccc34)C1=C[C@H](C(C)(C)C)O[C@@H]2C | / | / | / | . | / | /
Cc1ccccc1OCc1nnc(SCc2cc(=O)c3cc(F)ccc3[nH]2)n1C | / | . | . | . | 21µM | /
Cc1nc(N2CCCCC2)sc1C(=O)c1ccc(SCCO)c([N+](=O)[O-])c1 | . | 15µM | ? | . | . | 21µM
C[N+]1(CC(=O)c2ccccc2)CCc2ccccc2C1 (centres undefined) | / | . | / | / | . | /
COc1ccc(N2CCN(C(=O)c3ccc(OCc4c(C)noc4C)c(OC)c3)CC2)cc1 | . | 12µM | . | . | . | /
CCN(CC)c1nc(Nc2ccccc2)nc(Oc2ccc(=O)[nH]n2)n1 | . | . | . | . | . | ?
CCOc1ccccc1N1CCN(C(=O)CC(C)C)CC1 | . | 23µM | . | . | . | .
O=C(N/N=C/c1ccccc1)c1ccc(CN2C(=O)c3cccc4cccc2c34)cc1 | . | . | . | . | . | .
O=C(N/N=C/c1ccc(O)cc1O)c1ccc(CN2C(=O)c3cccc4cccc2c34)cc1 | . | ? | ? | . | ? | 9.2µM
CCCCN1CN2Cc3cc(F)ccc3C2CS1(=O)=O (centres undefined) | / | / | / | . | / | /
NC(=O)CSc1nnc(-c2cccs2)n1Cc1ccco1 | . | ? | . | . | . | .
Cc1ccc(NC(=O)c2ccc(CS(=O)(=O)Cc3ccccc3C)o2)cc1C | / | / | / | . | / | /
COc1cc(-c2nc(-c3ccccc3)c(-c3ccc(F)cc3)[nH]2)cc2c1OCO2 | . | ? | . | . | . | .
c1ccc(-c2nnc(CSc3nc4ccccc4[nH]3)o2)cc1 | . | 13µM | . | . | . | .
O=C(Nc1ccncc1)c1cnn2c1NC(=C1CC1)C=C2C(F)F | / | ? | / | / | . | /
O=S(=O)(c1ccccc1)N(c1ccccc1)S(=O)(=O)c1ccccc1 | . | 9.2µM | . | . | ? | .
O=C(Nc1ccccc1)OCCN1C(=O)CCC12CCC(c1ccccc1)CC2 (centres undefined) | / | / | / | . | / | /
Fc1ccc(-c2nc(-c3c[nH]c4ccccc34)cs2)cc1 | / | . | / | / | ? | /
COc1ccc(CN(C)S(=O)(=O)c2c(C)noc2C)cc1OC | . | 18.4µM | . | . | . | .
COc1ccc(S(=O)(=O)N2CCCC2CNC(=O)C(=O)NCc2cccs2)cc1 (centres undefined) | . | ? | . | . | . | .
SMILES | Giardia kill | KB-V1 cytotox | A549 tox | PI4K2A inh | KB-3-1 tox | Nrf2 inh
O=C1c2cccc(OCC(=O)N3N=C(c4cccs4)CC3c3ccc(F)cc3)c2CCN1Cc1cccnc1 (centres undefined) | . | 20.6µM | . | . | . | ?
CCOC(=O)N1CCN(C(=O)C[C@H]2C[C@@]3(C(=O)OC)C(=C[C@H](C(C)C)O[C@@H]3C3CC3)N(Cc3cccc4ccccc34)C2=O)CC1 | / | / | / | . | / | /
CCC1CN(C(=O)NCc2ccc(C)cc2)c2cc(C)ccc2O1 (centres undefined) | . | . | ? | . | . | 20.6µM!
N#Cc1c(NCc2ccccc2)ccnc1NCc1cccnc1 | . | . | . | . | . | 6.5µM
CC(O/N=C/c1ccccc1OC(F)F)C(=O)Nc1cccc(S(=O)(=O)N2CCOCC2)c1 (centres undefined) | . | 13µM | . | . | . | .
Cc1cc(N(C)C)cc(C)c1C=O | / | . | / | / | . | /
COC(=O)c1ccc2c(C(C)c3ccccc3O)c[nH]c2c1 (centres undefined) | / | / | / | . | / | /
Cn1nc(-c2ccccc2F)c2cc(C(=O)N3CCN(c4ccccc4F)CC3)sc21 | / | 5.2µM | . | . | ? | ?
CC(C)n1cc(CN2CCCC(C(=O)Nc3cccc(-c4cc5ccccc5[nH]4)c3)C2)cn1 (centres undefined) | . | ? | . | . | ? | .
CC(C)c1ccc(NC(=O)CCn2c(=O)c3cccn3c3ccccc32)cc1 | / | / | . | . | / | 10µM
CCN1C=CC(=C2C(=O)c3ccccc3C2=O)C=C1 | -94 | 8.2µM | . | -52 | 15µM | 1.6µM
O=C(c1ccncc1)N1CC[C@H]2[C@H](CCCN2Cc2ccccc2)C1 | / | / | / | . | / | /
CCCC(NC(=S)NCC1CCCO1)C12CC3CC(CC(C3)C1)C2 (centres undefined) | . | . | . | . | . | 15µM
Cc1ccc(N(Cc2cc3ccccc3[nH]c2=O)S(C)(=O)=O)cc1 | . | . | . | . | . | .
COc1cccc(NC(=O)CN(C)C(=O)CSc2ccc3c(c2)OCCO3)c1 | . | 20.6µM | . | . | . | .
Cc1ccccc1Cn1cc(COC(=O)N(C)Cc2ccccc2)nn1 | / | / | / | . | / | /
C=CCOC(=O)C1=C(C)NC(SC)=C(C#N)C1c1cccs1 (centres undefined) | . | 6.51µM | . | . | 11.6µM | ?
COc1cccc(NC(=O)CN(C)C(=O)COc2ccc3ccccc3c2)c1 | . | 14.6µM | . | . | . | .
C=CCC(Nc1ccccc1)C12C=CC(O1)C(C(=O)OC)=C2C(=O)OC (centres undefined) | . | ? | . | . | 18µM | ?
CCOC(=O)c1c(C)[nH]c(C(=O)N/N=C\c2ccccc2O)c1C | . | 2.1µM | . | . | ? | .
Cn1c(=O)c2c(nc(CN3CCc4ccccc4C3)n2Cc2ccc(F)cc2)n(C)c1=O | . | 9.2µM | . | . | . | .
Cc1nc(-c2ccccc2)sc1CCNS(=O)(=O)c1ccc(Br)cc1 | / | 21µM | . | . | ? | /
Cc1nn(Cc2c(Cl)cccc2Cl)c(C)c1NC(=O)c1cn(-c2ccccc2)nc1-c1ccccc1 | . | 9.2µM | 13µM | . | 8.2µM | 12µM
CCC(=O)NCc1cc(-c2nn(C)c(=O)c3ccccc23)ccc1C | . | ? | . | . | . | .
S=Cc1nc2ccccc2[nH]1 | / | . | / | / | ? | /

High-throughput results from PubChem BioAssay.
